Screening data as filed in PubChem.
The list is not random: actives were taken first. Their share in the collection is about 5.9%.
ALR H2O2 inh: human ALR oxidase inhibition via reduced H2O2; P55789; purified ALR, DTT oxidation, H2O2 HRP-luminol luminescence; inhibition, % (concentration not given with the values); 3.8% of 290,000 active; AID 485317;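 active means mean replicate inhibition above about 79%, with every replicate also reaching it, limit read from the data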
Target sequence (P55789 whole entry, looked up): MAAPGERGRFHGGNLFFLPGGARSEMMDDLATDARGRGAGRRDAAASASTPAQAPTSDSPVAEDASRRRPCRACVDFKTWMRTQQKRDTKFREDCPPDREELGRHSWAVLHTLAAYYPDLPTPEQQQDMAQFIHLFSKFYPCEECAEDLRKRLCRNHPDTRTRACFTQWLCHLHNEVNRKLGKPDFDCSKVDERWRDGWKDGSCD
Rtt109 Vps75: C. albicans Rtt109 histone acetyltransferase inhibition. 0.16% of 330,000 active. purified Rtt109/Vps75, ThioGlo CoA-SH fluorescence, 4 h. inhibition, % at 34.9 µM;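 active means inhibition of at least 50% in every replicate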
Target sequence (Q5AAJ8 whole entry, looked up): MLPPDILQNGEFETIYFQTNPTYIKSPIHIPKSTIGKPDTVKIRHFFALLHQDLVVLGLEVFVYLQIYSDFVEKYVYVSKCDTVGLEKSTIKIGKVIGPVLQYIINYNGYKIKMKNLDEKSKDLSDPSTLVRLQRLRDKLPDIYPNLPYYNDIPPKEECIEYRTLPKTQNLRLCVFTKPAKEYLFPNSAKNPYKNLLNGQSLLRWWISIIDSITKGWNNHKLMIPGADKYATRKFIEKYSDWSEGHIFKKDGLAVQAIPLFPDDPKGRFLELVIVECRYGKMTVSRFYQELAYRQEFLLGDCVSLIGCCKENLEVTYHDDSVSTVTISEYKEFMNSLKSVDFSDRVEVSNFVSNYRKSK
ABHD5-PLIN5 inh: ABHD5-PLIN5 protein interaction inhibition | Q00G26+Q8WTS1 | Split G. princeps luciferase complementation, luminescence, 4 h | inhibition, % at 4 µM | 0.78% of 360,000 active;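 active means inhibition above the mean inhibition across every tested compound plus 3 SD, cut at about 22% in these data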;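 further: 0% = DMSO only wells and the 100% control is not disclosed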
LANA-H2B inh: blocks KSHV LANA binding to histone H2A/H2B | inhibition, % (no concentration beside the values) | Q9QR71 | 0.6% of 320,000 active | cell-free LANA-H2A/H2B peptide, fluorescence polarization; in the data active means inhibition mostly above about 10%, no sharp cut-off; inactive means mostly below about 6.7%
PRMT1 inh: PRMT1 (human) inhibition, primary screen. recombinant PRMT1, activity-based probe fluorescence polarization. inhibition, % at 2.79 µM. 1.3% of 370,000 active. AID 652257;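 active means inhibition above about 21% made by adding two undisclosed values, limit read from the data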
rCAG RNA binder: binds r(CAG) RNA repeats | r(CAG) RNA repeat, TO-PRO-1 dye displacement fluorescence | 1.3% of 370,000 active | inhibition, % at 3 µM | AID 651821;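 active means inhibition above the plate cutoff, the mean of all test compounds on that plate plus 3 SD, cut at about 35% in these data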;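 further: 0% = DMSO alone and 100% = 100 µM mitoxantrone as full dye displacement; higher means more dye released from RNA so lower well fluorescence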
* marks the source's active call; other numbers are inactive results; . = no result given; + = active, no number.

SMILES	ALR H2O2 inh	Rtt109 Vps75	ABHD5-PLIN5 inh	LANA-H2B inh	PRMT1 inh	rCAG RNA binder
Cc1ccc2c(c1)C(O)(CC(=O)c1ccc(C)s1)C(=O)N2 (stereo not given)	-15.7	.	2.1	89.8*	-0.3	-1.4
CC(C)n1cnc2cc(NCc3ccccc3O)ccc21	99.0*	.	2.6	1.7	-1.9	-2.5
COc1ccc(C(=O)NCC(=O)N2CC=C(c3ccccc3)CC2)cc1OC	.	19.3	-4.5	-7.3	-3.5	-2.7
CC(C)c1[nH]nc2c1C(c1ccccc1)NC2=O (stereo not given)	.	.	.	.	-4.0	0.6
Cc1nnc(SCC(=O)Nc2ccccc2)c2ccccc12	98.9*	-0.3	-0.5	2.8	0.0	0.6
CCN(CC)c1ccc(C2C(C(=O)OC)=C(C)NC(C)=C2C(=O)OC)cc1	98.8*	-2.8	-3.2	-2.3	2.2	-4.3
COc1ccc2nc(Nc3ccc4c(c3)OCO4)sc2c1	.	-1.5	-3.6	4.1	0.4	10.4
CCOc1ccc2nc(SCC(=O)Nc3ccc4c(c3)OCCO4)[nH]c2c1	-4.1	2.1	-6.4	2.2	0.4	3.6
COc1ccc2cnnc(SCC(=O)Nc3ccc(C(=O)O)cc3)c2c1OC	98.8*	1.3	1.1	-0.5	3.6	12.7
C[C@@H]1COc2cccc(N3CCC[C@H]3CO)c2S(=O)(=O)N1	.	.	0.9	.	-6.2	-0.1
COC(=O)c1cc(NS(=O)(=O)c2ccc(N3CCCCC3)c([N+](=O)[O-])c2)cc(C(=O)OC)c1	-7.4	4.5	2.7	3.3	-2.0	69.1*
COc1ccc(S[C@]2(C(=O)N3CCCC3)CC(=O)N(c3ccc4c(ccn4C)c3)[C@@H]2c2ccc(OC)cc2)cc1	.	.	.	.	7.3	15.4
CCCCCCCCN1C(=O)[C@@H](CC(=O)NCc2cccc(C(F)(F)F)c2)C[C@@]2(C(=O)OC)C1=C[C@H](C(C)(C)C)O[C@@H]2C	.	.	.	.	0.5	-0.5
CCCCNC(=O)C[C@@H]1C[C@]2(C(=O)OCC)CCC3=C2N(CCC3)C1=O	.	.	.	.	-2.9	-1.8
Fc1ccc(C2=CC(c3ccco3)n3ncnc3N2)cc1 (stereo not given)	21.8	-1.0	-11.7	3.5	.	.
Cc1ccc(Sc2ccc(NC(=O)CCl)cc2)cc1C	98.3*	.	-7.4	5.1	-2.8	10.3
COc1cccc(C=Nc2ccc(N3CCOCC3)cc2)c1O	98.7*	-5.2	-11.2	3.2	0.5	-1.3
Cc1ccc(NC(=O)CSc2nnc(-c3ccccn3)n2C)cc1	-4.1	-1.8	4.0	-4.5	-2.0	-1.1
CN1CCN(C2=Cc3cc(Cl)ccc3Sc3cc(F)ccc32)CC1	8.1	17.5	27.2*	-0.1	-0.7	-4.1
COc1ccccc1-c1nnc(SCC(=O)Nc2ccc(S(N)(=O)=O)cc2)n1N	-4.8	-9.2	1.6	3.0	-0.4	-0.4
Cc1ccccc1CSCC(=O)NCc1ccco1	88.4*	.	10.9	0.9	10.3	5.0
CCOC(=O)CCc1ccc(NC(=O)/C=C/c2ccc([N+](=O)[O-])o2)cc1	.	0.9	-7.1	.	-0.1	5.9
Clc1ccc([C@H]2OC[C@@]3(CNCc4ccc5c(c4)OCO5)CS[C@H](c4ccc(Cl)cc4)N23)cc1	.	.	.	.	3.5	.
CC(=O)C1=CCC(c2ccccc2)N(S(=O)(=O)c2ccccc2)C1 (stereo not given)	.	.	5.2	.	-3.9	-0.2
Cc1cc2cc(CNS(=O)(=O)c3ccccc3)ccc2n1C	95.6*	-10.8	-4.5	7.2	0.5	16.1
SMILES	ALR H2O2 inh	Rtt109 Vps75	ABHD5-PLIN5 inh	LANA-H2B inh	PRMT1 inh	rCAG RNA binder
COc1cc(N2CCCC2)c(OC)cc1/C=C(/C#N)c1cccc(F)c1	.	-1.8	-0.7	1.1	.	.
O=C(CSc1nnc(-c2ccccc2)o1)c1nnc(-c2ccccc2)o1	24.9	-0.8	-4.6	-4.3	24.1*	24.0
CC[C@H]1c2[nH]c3ccccc3c2C[C@H]2C(=O)N(c3ccc(F)cc3)C(=O)N21	-7.6	1.2	-9.7	+	-5.8	-3.7
Cc1ccc(-c2nc3n(n2)Cc2ccccc2-3)cc1	.	-5.6	-4.9	-3.7	-0.3	-2.5
CCN(CC)S(=O)(=O)c1ccc(N/N=C/c2ccc(O)cc2)nc1	99.4*	-1.9	-0.2	-0.1	2.2	7.5
O=C(Nc1cc(Cl)c(O)c(Cl)c1)C1CCCO1 (stereo not given)	98.4*	.	2.9	6.1	2.6	-0.2
O=C(CSCC(=O)N1CCOCC1)Nc1nc(-c2ccc3c(c2)OCO3)cs1	97.4*	0.9	12.5	-1.0	1.4	1.9
COc1ccc(OCc2cc(C(=O)N3CCN(CC4CC4)CC3)no2)c(Cl)c1	-25.6	-10.3	4.2	25.7*	-2.0	-8.8
COc1ccc(C(C)=NOC(=O)c2c(-c3ccccc3Cl)noc2C)cc1CN1CCOCC1	.	.	-4.2	.	-6.3	1.3
S=c1[nH]nc(Nc2ccccc2Cl)s1	.	6.2	-4.8	3.8	23.4*	4.1
Cc1ccc(/C=C2\SC(=S)N(c3c(C)n(C)n(-c4ccccc4)c3=O)C2=O)cc1	36.3	-2.5	-8.7	1.4	0.1	-2.4
CCCCN1C(=O)C(CC(=O)NCCCN(C)C)CC(C(=O)N(C)C)=C1C (stereo not given)	.	.	0.6	.	-1.7	0.3
O=C(c1cc2ccccc2o1)N(Cc1ccco1)Cc1cccs1	6.2	0.1	-1.0	-1.2	5.6	-1.7
Cn1c(=NC(=O)C2=NNC(=O)CC2)sc2ccccc21	40.2	-0.9	2.1	15.4*	1.9	1.4
O=C(NCCc1nc2ccccc2n1CCOc1cc(F)ccc1F)C1CCCCC1	.	.	.	.	-1.5	.
CC1CCN(c2ccc(C(=O)O)cc2NS(=O)(=O)c2ccc(Cl)s2)CC1	.	.	.	.	4.3	28.9
CCOC(=O)c1c(C)[nH]c(C)c1C(=O)CSc1nc2ccccc2[nH]1	14.5	3.5	-5.2	0.0	-1.4	-1.9
CCN(CC)CCOC(=O)c1ccc(NC(=S)NC(=O)/C=C/c2ccco2)cc1	13.9	.	.	-6.6	.	.
N=c1n(CCN2CCCCC2)c2ccccc2n1CC(O)c1ccc(Cl)c(Cl)c1 (stereo not given)	-16.3	57.9*	15.6	-1.4	-0.1	13.9
CC(=O)Nc1ccc(NC(=O)CCCN2C(=O)C(c3ccccc3)Oc3cccnc32)cc1 (stereo not given)	.	.	-1.8	.	2.3	0.4
COCCn1c(C)cc(C2=NNC(=NC3CC3)SC2)c1C	96.9*	21.9	-8.6	2.3	10.4	4.3
COc1ccc(C(CC(=O)N2CCCC2)c2c(OC)cc(OC)c3ccc(=O)oc23)cc1 (stereo not given)	-9.3	7.0	0.9	-1.5	0.6	-3.8
